The source of these data is PubChem BioAssay AID1458 (National Center for Advancing Translational Sciences (NCATS), 2008).

The whole screen tested about 210,000 compounds, of which about 5,900 (2.8%) were called active. A call without a number means that no potency is given here. About 5% were inconclusive and are not listed. The call rests on the fitted dose curve; in most records, active means well fitted activation curve with a large enough effect; inconclusive means small, poorly fitted or top-dose-only effect; inactive means no such curve, though single readings can be large or run the other way. Many of the other results were omitted from the sample, so actives are more common in it than they were.
Potency means the concentration at half of the fitted maximal effect.

The nature of this test: qHTS Assay for Enhancers of SMN2 Splice Variant Expression. Further: nearly all actives have a fitted effect of over 55% in size. To be noted: HEK293 SMN2-luciferase splicing reporter, luminescence, 30-36 h; series mostly up to 46.1 µM. An outline of the steps:
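qHTS luciferase splicing reporter: luminescence rises when SMN2 exon 7 is included in transfected HEK293 cells. Compound exposure lasted 30-36 h at 37C, with 4.5 mM final sodium butyrate as control, followed by a ONE-Glo read.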
`CCCCCn1c(=O)[nH]c2cc(C(=O)Nc3cc(C)cc(C)c3)ccc2c1=O`: the Potency entry was “inactive”.

In the case of `COc1cccc(CNC(=O)CCC(=O)N2CC3CCCN3c3ccccc32)c1` (stereo not drawn), the Potency entry was “inactive”.

Turning to `Cc1cc(=O)oc(C)c1C(=O)N1CCCCC1`, the Potency result is “inactive”.

For `Cc1ccc(S(=O)(=O)NCCN2CCOCC2)cc1C`, the Potency result is “inactive”.

`FC(F)(F)c1cnc(Oc2ccccc2-c2nnc(-c3ccc(Cl)cc3)o2)c(Cl)c1`: the Potency result is “inactive”.

On to `Brc1ccc(-c2noc(-c3ccccc3)n2)o1`, for which the Potency is 11.2 µM (active).

As for `O=C(CSc1nnc(CNC(=O)c2ccccc2)n1-c1ccc(F)cc1)Nc1ccccc1F`, the Potency entry was “inactive”.

With `COc1ccc(C(CC(=O)c2ccccc2)S(=O)(=O)c2ccccc2)cc1` (stereo not drawn), the Potency was 12.6 µM (active).

Take `CCOc1ccc2oc(=O)cc(CN3CCN(C(=O)c4ccc(F)cc4)CC3)c2c1`: the Potency entry is “inactive”.

On to `c1ccc(-c2noc(-c3cccs3)n2)nc1`, for which the Potency is 2.82 µM (active).

Turning to `CCOc1ccc(NC(=O)CC2C(=O)N(c3cccc(OC)c3)C(=O)N2C2CCCCC2)cc1` (stereo not drawn), the Potency entry is “inactive”.

Turning to `CC(=O)Nc1cccc(-c2csc(Nc3cccc(C)n3)n2)c1`, the Potency is 10 µM (active).

As to `O=C(NCCc1ccccc1)c1ccc(OCCOc2ccccc2)cc1`, the Potency entry is “inactive”.

`Cc1ccc(C(=O)COc2cccc(NC(=O)c3ccco3)c2)cc1`: the Potency entry is “inactive”.

Turning to `CCC(=O)N1CCc2cc(Br)cc(S(=O)(=O)CCC(=O)N3CCN(c4ccc(F)cc4)CC3)c21`, the Potency entry is “inactive”.

For `O=c1oc(-c2ccco2)nc2sc3c(c12)CCCCC3`, the Potency was 14.1 µM (active).

Consider `CCc1ccccc1NS(=O)(=O)c1ccc2nc(-c3ccccc3)[nH]c2c1`, for which the Potency result is “inactive”.

Take `Cc1ccc(Nc2ccccc2N)cc1`: the Potency result was “inactive”.

For `CC(=O)Nc1ccc(/C=N/NC(=O)c2cccs2)cc1`, the Potency was 17.8 µM (active).

`Cc1cccc(NC(=O)c2nnn(CC(=O)Nc3ccc(C(C)C)cc3)c2N)c1C`: the Potency result is “inactive”.

On to `Cc1ccc(C(=O)Nc2nc(-c3ccccc3)ns2)cc1`, for which the Potency entry was “inactive”.

As for `CCN(CC)CCNC(=O)c1cc2c(=O)oc3ccc(C)cc3c2s1`, the Potency result was “inactive”.

`COC(=O)c1ccc(Cc2ccccc2)o1`: the Potency result is “inactive”.

`Cc1ccc(SCC(=O)Nc2ncc(C)s2)cc1`: the Potency result is “inactive”.

On to `CCOc1ccc(C(=O)c2cn(Cc3ccc(F)cc3)c3ccc(F)cc3c2=O)cc1`, for which the Potency entry is “inactive”.

Turning to `Cc1nc2ccc(NC(=O)C(F)(F)F)cc2o1`, the Potency result is “inactive”.

Consider `O=c1c(Cl)c(NC2CC2)cnn1-c1ccccc1`, for which the Potency result was “inactive”.

Turning to `COc1cccc(NC(=O)CCNS(=O)(=O)c2ccc3c(c2)oc(=O)n3C)c1`, the Potency result was “inactive”.

As for `CSc1ccc(/C=N\NC(=O)COc2ccc(Cl)cc2Br)cc1`, the Potency entry was “inactive”.

Turning to `CCCc1cc(=O)n2[nH]c(NCc3ccc(CC)cc3)nc2n1`, the Potency entry was “inactive”.

As to `COc1ccc(/C=C/c2nc(C#N)c(NCc3ccc(F)cc3)o2)cc1OC`, the Potency entry was “inactive”.

`c1ccc(-c2[nH]ncc2-c2nc3ccccc3[nH]2)cc1`: the Potency entry is “inactive”.

Consider `Oc1ccc(/C=N/NC2=NCCCCC2)c(O)c1`, for which the Potency is 12.6 µM (active).

In the case of `CCOc1ccc2c(c1)C(c1ccc(C)cc1)=NNC(c1ccc(C)cc1)=N2`, the Potency was 12.6 µM (active).

In the case of `COc1cc(Br)cc2cc(S(=O)(=O)c3ccccc3)c(=O)oc12`, the Potency entry is “inactive”.

As to `O=C(c1ccc(C(F)(F)F)cc1)N1CCC(c2nc(-c3ccc(S(=O)(=O)N4CCCC4)cc3)no2)CC1`, the Potency entry is “inactive”.

For `COc1ccc2nc(SCc3ccccc3)nc(C)c2c1`, the Potency was 11.2 µM (active).

As to `CCc1ccc(S(=O)(=O)c2nnn3c2nc(NCc2ccccc2OC)c2cc(Cl)ccc23)cc1`, the Potency entry is “inactive”.

Turning to `COC(=O)c1ccc(CSc2ccc3nnc(-c4ccccc4)n3n2)o1`, the Potency result was “inactive”.

As for `CCOCCCNC(=O)c1c(NC(=O)Cc2coc3c(C)c(C)ccc23)sc2c1CCC2`, the Potency entry was “inactive”.

On to `CCOC(=O)c1cc(NC(=O)c2cccnc2)cc(C(=O)OCC)c1`, for which the Potency result was “inactive”.

Consider `COc1ccccc1-c1cc(C(=O)N2CCCCC2)no1`, for which the Potency was 14.1 µM (active).

With `CCCCOc1ccc(C(=O)NCc2ccco2)cc1`, the Potency result is “inactive”.

In the case of `COc1ccc(-n2c(=O)c3sc4ccccc4c3n(CC(=O)Nc3cccc(C)c3)c2=O)cc1`, the Potency entry was “inactive”.

In the case of `CCCSc1ncc(Cl)c(C(=O)Nc2sc3c(c2C(=O)NCCOC)CCCC3)n1`, the Potency entry was “inactive”.

Take `O=C(NC1(C(F)(F)F)N=C(c2ccccc2)N(C2CCCCC2)C1=O)c1ccccc1F` (stereo not drawn): the Potency entry was “inactive”.

`CC(=O)c1cccc(NC(=O)Nc2ccc(C)cc2)c1`: the Potency result was “inactive”.

For `Cc1noc(/C=C/N(C)C)c1S(=O)(=O)N1CCCC(C(=O)Nc2cccc(F)c2)C1` (stereo not drawn), the Potency result was “inactive”.

Turning to `O=C(NCCc1c[nH]c2ccccc12)c1cc2ccccc2oc1=O`, the Potency was 17.8 µM (active).

For `O=C(Cc1ccc(Cl)cc1)Nc1ccc2nn(-c3ccc(Cl)cc3)nc2c1`, the Potency result is “inactive”.

On to `CCN(CC)S(=O)(=O)c1ccc2c(c1)N(CC(=O)NCc1ccccc1)C(=O)CS2`, for which the Potency result was “inactive”.

Consider `COc1cccc(NC(=O)N2CCN(C(=O)c3nsc4ccccc34)CC2)c1`, for which the Potency result was “inactive”.

Take `C/C(Nc1ccc2oc(=O)ccc2c1)=C1/C(=O)CC2[C@@H]1C2(C)C` (stereo partly drawn): the Potency entry was “inactive”.

In the case of `CC(=O)Nc1cc2ccc(OC(C)=O)cc2oc1=O`, the Potency result was “inactive”.

Regarding `Cc1ccc(Nc2nnc(SCc3ccccc3)s2)cc1`, the Potency was 14.1 µM (active).

As to `Cc1ccc2oc(=O)c3cnn(CC(=O)NCc4ccccc4Cl)c3c2c1`, the Potency entry is “inactive”.

As to `CC1=C(C(=O)OCC(C)C)C(c2ccc(OCc3ccccc3)cc2)N2C(=O)CCSC2=N1` (stereo not drawn), the Potency result is “inactive”.

In the case of `O=C(NCCC1=CCCCC1)c1ccc(Cl)c([N+](=O)[O-])c1`, the Potency entry was “inactive”.

Consider `CCCC12CN3CC(CCC)(CN(C1)C3c1c[nH]c3ccc(OC)cc13)C2=O` (stereo not drawn), for which the Potency entry was “inactive”.

On to `O=C(CSCc1ccccc1)N1CCc2ccccc21`, for which the Potency was 12.6 µM (active).

Regarding `COc1ccc(-c2noc(CSc3nc4ccc(C)cc4[nH]3)n2)cc1`, the Potency result is “inactive”.

In the case of `O=C(/C=C/c1ccco1)Nc1ccc(Oc2ccccc2)cc1`, the Potency result is “inactive”.

On to `COc1ccc(OC)c(NC(=O)C2CCN(S(=O)(=O)c3ccc(C)cc3)CC2)c1`, for which the Potency entry is “inactive”.

For the compound `Cc1ccn2c(Nc3ccc4c(c3)OCCO4)c(-c3ccc(C)s3)nc2c1`, the Potency entry was “inactive”.

In the case of `COc1ccc(/C=C/C(=O)Nc2ccc(C34CC5CC(CC(O)(C5)C3)C4)cc2)cc1OC`, the Potency was 12.6 µM (active).

On to `CC(C)=CCN1CCC2(CCc3ccccc32)CC1`, for which the Potency entry was “inactive”.

`COc1ccc(-c2csc(-c3c(N)c(C(=O)c4ccc(OC)c(OC)c4)n4ccccc34)n2)cc1`: the Potency entry is “inactive”.

As to `CCCN1CCN(CCCNC(=O)Cn2nc(CC)n3c(cc4occc43)c2=O)CC1`, the Potency result is “inactive”.
